Among all 13,000 compounds or so, about 3,200 (25%) showed an effect of 50% or more. This is one part of the list.

Broadly, the % Inhibition is the drop in the measured response relative to a control, in per cent.

In the experiment the test system is P. falciparum stage V gametocytes. More on the design: BacTiter-Glo ATP luminescence viability of purified stage V gametocytes in 384-well plates, per cent inhibition versus DMSO. As to conditions: 48 h, 5 µM; inhibitor.
Take `O=C(Nc1cccc(F)c1)N[C@H]1CCN(CCCCCNC(=O)C2CC2c2ccc(Cl)c(Cl)c2)C1` (stereo partly shown) [TCMDC-136261]: the “% Inhibition” value was -0.7596%.
The result for `Cc1cccc2[nH]c(=O)c([N+](=O)[O-])c(O)c12` [TCMDC-131384] reads -28.29%; that for `CN(Cc1ccc(-c2ccc(C(F)(F)F)cc2)cc1)C(=O)Cn1c(CCc2cccc(F)c2F)cc(=O)c2ccc(OCCCN3CCCCC3)cc21` [TCMDC-141377], 112.1%.
The result for `O=S(=O)(Nc1cccc(CCN2CCCCC2CCN2CCCC2)c1)c1ccc2ccccc2c1` (stereo not drawn) [TCMDC-134091] reads 64.43%.
The figure for `Cc1cccc2nc(-c3cccc(-c4ccc(CNCc5ccc(S(C)(=O)=O)cc5)cc4)c3)[nH]c12.O=C(O)C(F)(F)F` [TCMDC-132898] is -16.63%.
For the compound `O=C(/C=C/c1ccc(Cl)c(Cl)c1)N1CCC(CCN2CCC(c3c[nH]c4ccncc34)CC2)CC1` [TCMDC-140075], the “% Inhibition” value is on record as 91.37%.
The result for `Cc1ccc(CNC(=O)c2ccc(CN3CCCN(Cc4ccsc4)CC3)cc2)cc1` [TCMDC-136451] reads 11.88%; that for `O=C(Nc1ccc(Cl)cc1Cl)N[C@H]1CCN(CCCCCNC(=O)C2CC2c2ccc(Cl)c(Cl)c2)C1` (stereo partly drawn) [TCMDC-136268], -5.844%.
As to `FC(F)(F)c1cccc(NC(=S)NN=Cc2ccccn2)c1` [TCMDC-123509], the “% Inhibition” value is reported as 31.63%.
Take `Cc1cc(N2CCC(N(C)C)C2)nc(Nc2ccc(Cl)cc2)n1` (stereo not drawn) [TCMDC-137011]: the “% Inhibition” value is -3.517%.
The figure for `CCNC(=O)Nc1cccc(-c2cccc(-c3nc4c(C)cccc4[nH]3)c2)c1` [TCMDC-133172] is -6.099%; for `O=C(O)c1ccc2nc(-c3ccccn3)c(-c3ccccn3)nc2c1` [TCMDC-123820] it is -4.631%; for `O=C(/C=C/c1ccc(Cl)c(Cl)c1)NCCCCN1CCCN(C(=O)Nc2ccc(F)c(Cl)c2)CC1` [TCMDC-135931] it is -30.88%.
The figure for `CC(CCc1ccccc1)NCC(O)c1ccc2c(c1)S(=O)(=O)c1ccccc1N2` (stereo not shown) [TCMDC-131254] is -29.84%.
In the case of `O=C(Nc1ccc(C(F)(F)F)cc1)Nc1ccccc1N1CCNCC1` [TCMDC-133726], the “% Inhibition” value stood at 29.85%.
The figure for `Cc1[nH]n(-c2cccc(C(F)(F)F)c2)c(=O)c1-c1ccc(Cl)cc1` [TCMDC-124050] is 16.03%; for `Cc1nnsc1C(=O)Nc1ccc(-c2ccc(-c3nc4cccc(C)c4[nH]3)s2)cc1` [TCMDC-137090] it is 0.4196%; for `COc1cc(Cc2cnc(N)nc2N)cc(OCCCCNS(=O)(=O)C(F)(F)F)c1OC` [TCMDC-137348] it is 8.081%.
The result for `COc1ccc(Nc2nccc(NCC(O)c3cccc(C(F)(F)F)c3)n2)cc1` (stereo not shown) [TCMDC-136585] reads -13.64%; that for `O=C(Nc1ccc(C(=O)OCC2CCCN3CCCCC23)cc1)c1ccc(Cl)c(Cl)c1` (stereo not shown) [TCMDC-124027], 3.603%; that for `Cc1nc2nc(N)nc(N)c2c(C)c1Cc1ccccc1I` [TCMDC-137243], -2.242%.
The result for `N#Cc1ccc2c(c1)CCN(CCC1CCC(NC(=O)c3ccc(-c4ccccn4)s3)CC1)CC2` (stereo not drawn) [TCMDC-139840] reads -69.85%; that for `CCOc1cc(C(=O)N[C@@H](Cc2ccccc2)[C@H](O)CNC(C)(C)c2cccc(OC)c2)cc(N2CCCS2(=O)=O)c1` [TCMDC-134403], 22.2%; that for `N#Cc1cncc(-c2nc3c(N4CCCC(N)C4)cccc3n2CCNCc2ccccc2)c1` (stereo not shown) [TCMDC-135364], -9.75%.
Regarding `NC(=S)Cc1ccc2c(c1)OCO2` [TCMDC-137863], the “% Inhibition” value is -6.254%.
As to `COc1cccc(CNC(=O)[C@H]2CNCCN2C(=O)CCCc2ccccc2)c1` [TCMDC-141271], the “% Inhibition” value is recorded as 37.6%.
The result for `COc1ccc(C2CC(=O)C3=C(C2)NC(C)=C(C(=O)OC2CCCC2)C3c2cccc(O)c2)cc1` (stereo not drawn) [TCMDC-125631] reads 10.18%; that for `CC1(C)CCCN(C(=O)c2cccc(-n3nc(-c4ccc(Cl)cc4)cc3N)c2)C1` [TCMDC-134042], -38.1%; that for `O=c1cc(NCCCNCc2sc(Br)c(Br)c2Br)[nH]c2ccccc12` [TCMDC-139647], -5.668%.
The result for `COc1cc2ccccc2cc1CCNCCCCNCCc1cc2ccccc2cc1OC` [TCMDC-137944] reads 108%; that for `Cc1c(Cl)ccc2sc(N3CCN(C(=O)c4ccc([N+](=O)[O-])o4)CC3)nc12` [TCMDC-125453], 88.71%.
The result for `Cc1ccccc1C(O)CNc1ccnc(Nc2cccc(C#N)c2)n1` (stereo not drawn) [TCMDC-136566] reads 9.635%.
Regarding `O=S(=O)(NCCN1CCCC1)c1ccc(-c2ccc(CNCc3ccc(F)cc3)cc2)cc1` [TCMDC-132280], the “% Inhibition” value was determined as 62.82%.
Take `COc1ccc(NC(C)C(=O)Nc2ccc(Br)cc2)cc1S(=O)(=O)N1CCCCC1` (stereo not shown) [TCMDC-125032]: the “% Inhibition” value was found to be -25.53%.
The figure for `CC(C)[C@H]1CC[C@H](C)C[C@@H]1OC(=O)N[C@@H](Cc1ccc(O)cc1)C(=O)NC1CCN(Cc2ccc(OCCCN(C)C)cc2)C1` (stereo partly shown) [TCMDC-140497] is 106.1%; for `CCCN(CCC)CC(O)COc1ccccc1C(=O)Nc1ccccc1` (stereo not shown) [TCMDC-125708] it is -0.1626%.
The result for `Cc1ccc(NC(=O)C2CCC2)cc1-c1ccc(C(=O)NCC2CC2)cc1` [TCMDC-138709] reads -25.69%.
As to `CN(C(=O)Cc1ccc(Cl)cc1)C1CCN(CCCCCNC(=O)/C=C/c2ccc(Cl)c(Cl)c2)CC1` [TCMDC-139988], the “% Inhibition” value was -15.24%.
In the case of `CCCCN(C)CC#Cc1ccc2[nH]c(C)c(Cl)c(=O)c2c1` [TCMDC-136185], the “% Inhibition” value came out at 85.15%.
For the compound `CN1CCC(N(C)C(=O)C=Cc2cn(-c3ccccc3)nc2-c2cc3ccccc3o2)CC1` [TCMDC-124569], the “% Inhibition” value is 79.49%.
For the compound `CC(C)(C)Oc1ccc(NC(=O)c2ccccc2O)cc1` [TCMDC-137700], the “% Inhibition” value is on record as 29.92%.
The figure for `CCN(CC)CCN(Cc1ccc(-c2ccc(C(F)(F)F)cc2)cc1)C(=O)Cn1c(CCc2cc(F)ccc2F)nc(=O)c2ccccc21` [TCMDC-140941] is 67.52%.
The figure for `O=C(N[C@H]1CCN(Cc2ccc(OCCN3CCNCC3)c(Br)c2)C1)c1ccc(Cl)c(Cl)c1` [TCMDC-140284] is 61.32%.
The figure for `Fc1cc(Cl)ccc1Nc1ccnc2cc(-c3ccc(CN4CCOCC4)o3)ccc12` [TCMDC-138393] is 99.43%.
For `Cc1cc(N[C@@H](CC(C)C)C(=O)NCCOc2ccccc2)nc(NCCOc2ccccc2)n1` [TCMDC-134761], the “% Inhibition” value is recorded as 40.02%.
Turning to `Cc1ccc2nc(C)cc(Nc3ccccc3O)c2c1` [TCMDC-123660], the “% Inhibition” value came out at -31.17%.
The result for `Cc1c2c(nn1-c1ccccc1)C(c1ccccc1)N(c1ccccc1)C2=O` (stereo not shown) [TCMDC-131674] reads -2.033%; that for `CCCCN(Cc1cc(Cl)c(OC)c(OC)c1)c1ccc(C(O)(C(F)(F)F)C(F)(F)F)cc1` [TCMDC-135446], 54.26%; that for `O=C(NCc1cccc(OC(F)(F)F)c1)c1cnc2c(c1)nc(-c1cnc(-c3ccccc3)[nH]1)n2CCc1cnc[nH]1` [TCMDC-139690], -64.98%.
The figure for `COc1ccc(C(=O)NC2CCN(c3ccnc4cc(Cl)ccc34)C2)cc1` (stereo not drawn) [TCMDC-133648] is 42.46%.
`Clc1cnc2ccc3c(c2c1CCN1CCC(NCc2cc4c(cn2)OCCO4)CC1)OCCO3` [TCMDC-134566]: the “% Inhibition” value was determined as 24.75%.
For the compound `COC(=O)c1ccc(-c2ccc(C(=O)NCC3CCN(c4nc(N)c5cc(OC)c(OC)cc5n4)CC3)cc2)cc1` [TCMDC-138721], the “% Inhibition” value was found to be 127%.
The result for `CCOC(=O)C1=C(C)NC(C)=C(C(=O)OCC)C1(C(=O)OCc1ccccc1)c1cccc(C(F)(F)F)c1` [TCMDC-132060] reads -16.58%; that for `Cc1ccc(C(=O)Nc2cccc(CN3CCCN(Cc4ccc(O)cc4)CC3)c2)cc1` [TCMDC-141815], 21.11%.
`Clc1ccc(-c2cc(-c3csc(NCCN4CCCCC4)n3)on2)cc1` [TCMDC-140321]: the “% Inhibition” value is reported as -2.378%.
Consider `O=S(=O)(NCCN1CCCC1)c1ccc(-c2ccc(CNCc3ccsc3)cc2)cc1F` [TCMDC-132288], for which the “% Inhibition” value was 40.86%.
The result for `COc1cc(Cl)c(C)cc1N(Cc1ccccc1-c1ccccc1)S(=O)(=O)c1ccc(C(F)(F)F)cc1` [TCMDC-141750] reads -7.334%; that for `Cc1ccc(NC(=O)c2ccc(Cl)c(Cl)c2)cc1-c1ccc(C(=O)Nc2ccncc2)cc1` [TCMDC-133696], -4.564%; that for `Cc1cccc2[nH]c(-c3cccc(-c4cccc(NC(=O)c5ccc(=O)[nH]n5)c4)c3)nc12` [TCMDC-137033], -59.71%.
Consider `O=C(CCc1cccc(O)c1)NCC(NCCCNc1cc(=O)c2ccccc2[nH]1)c1cc(Br)cc(Br)c1` (stereo not drawn) [TCMDC-140319], for which the “% Inhibition” value is given as -27.67%.
The result for `CN1CCC[C@H]1COc1ccc(CN2CC[C@H](NC(=O)c3ccc(Cl)c(Cl)c3)C2)cc1Br` [TCMDC-140285] reads 31.25%.
As to `CC(C)(C)OC(=O)N1CCC(C2CCN(C(=O)OC(C)(C)C)CC2)CC1` [TCMDC-132002], the “% Inhibition” value was 7.482%.
The figure for `Cc1cc(C2CCN(CCCCNC(=O)c3ccc(-c4ccc(C(F)(F)F)cc4)cc3)CC2)c(C)cc1OCC#N` [TCMDC-138799] is 37.57%; for `CCCNCCc1ccc(NS(=O)(=O)c2cccc(-c3ccc(Cl)cc3)c2)cc1` [TCMDC-141448] it is 32.49%.

The values above are taken from paper PMC4552634, “A New Set of Chemical Starting Points with Plasmodium falciparum Transmission-Blocking Potential for Antimalarial Drug Discovery” (PLoS ONE, 2015).
